We go through 20 molecules from PubChem BioAssay.

Structures are written as SMILES. Values without a mark were called inactive. For some of these results: Entries with a potency or affinity are not part of this list. Active and inactive are the calls of the source. Unless noted, the rule behind the calls is not given here.

The nature of assay [1]: antimalarial activity against Dd2 strain (AID 2302;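 active = growth inhibition above 50% at the single 2 µM test dose, taken to imply half-maximal potency below 2 µM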;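 note: 0% = DMSO untreated growth and 100% = chloroquine plus artemisinin killed control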). Conditions: P. falciparum Dd2 in RBCs, LDH growth readout, 72 h; at 2 µM; active compounds read high.
Assay [2] can be described thus: human hepatoma cell viability loss – ATP luminescence, cytotoxicity control for P. falciparum antimalarial project, primary screen (AID 2303;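 active = inhibition above 50%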;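 note: 0% = DMSO wells and 100% = digitonin-killed cells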). Conditions: HepG2 viability, 24-48 h, at 10 µM, active compounds read high.
For assay [3], the target named is L-lactate dehydrogenase (Plasmodium falciparum (isolate CDC / Honduras)) (UniProt Q27743). The experiment in a line: PfLDH activity inhibition – cell lysate, 3D7 strain, counter-screen for P. falciparum growth inhibition project (AID 2304).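 Note: 0% = vehicle and 100% = reference inhibitor.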 Particulars: P. falciparum 3D7 crude extract, LDH APAD/NBT absorbance; at 2 µM; active compounds read high. Background: A counterscreen serves to expose hits that act by an unwanted route or on another target.

A short description of assay [4]: inhibition of 3D7 malaria parasite growth – strain 3D7 (AID 2306).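 Note: 0% = DMSO wells and 100% = chloroquine plus artemisinin control wells.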 Particulars: P. falciparum 3D7 erythrocytic growth, LDH absorbance, 72 h; at 2 µM; active compounds read high.
Assay [5] addresses Calcium-dependent protein kinase 1 (Plasmodium falciparum (isolate 3D7)) (UniProt P62344). Kind of assay: PfCDPK1 kinase inhibitors, biochemical, TCAMS library (AID 1159585; cut-off not given, nearly all actives have IC50 up to about 0.98 µM;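 note: inhibitors leave more ATP so luminescence rises with inhibition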). Particulars: recombinant PfCDPK1, Kinase-Glo ATP depletion luminescence. Background: Kinase-Glo reads ATP consumption through a luciferase reaction.
Assay [6] deals with Plasmodium falciparum protein kinase 6 (PK6, PF3D7_1337100) (UniProt Q8IDW1). The experiment in a line: PfPK6 kinase inhibitors, biochemical, TCAMS library (AID 1159586). Particulars: recombinant PfPK6, Kinase-Glo ATP depletion luminescence.
Assay [7] addresses Protein kinase 7 (PK7), Plasmodium falciparum 3D7 (PF3D7_0213400) (UniProt Q7YTF7). Kind of assay: inhibition of Plasmodium PK7 catalytic activity – biochemical, TCAMS antimalarial set, Kinase-Glo luminescence (AID 1159587). Particulars: recombinant PfPK7, Kinase-Glo ATP depletion luminescence.
The target in assay [8] is Calcium-dependent protein kinase 4 (Plasmodium falciparum (isolate 3D7)) (UniProt Q8IBS5). The experiment in a line: PfCDPK4 kinase inhibitors, biochemical, TCAMS library (AID 1159588; cut-off not given, nearly all actives have IC50 up to about 0.91 µM). Conditions: recombinant PfCDPK4, Kinase-Glo ATP depletion luminescence.
Calcium-dependent protein kinase 4 (Plasmodium falciparum (isolate 3D7)), sequence (Q8IBS5 whole entry, looked up): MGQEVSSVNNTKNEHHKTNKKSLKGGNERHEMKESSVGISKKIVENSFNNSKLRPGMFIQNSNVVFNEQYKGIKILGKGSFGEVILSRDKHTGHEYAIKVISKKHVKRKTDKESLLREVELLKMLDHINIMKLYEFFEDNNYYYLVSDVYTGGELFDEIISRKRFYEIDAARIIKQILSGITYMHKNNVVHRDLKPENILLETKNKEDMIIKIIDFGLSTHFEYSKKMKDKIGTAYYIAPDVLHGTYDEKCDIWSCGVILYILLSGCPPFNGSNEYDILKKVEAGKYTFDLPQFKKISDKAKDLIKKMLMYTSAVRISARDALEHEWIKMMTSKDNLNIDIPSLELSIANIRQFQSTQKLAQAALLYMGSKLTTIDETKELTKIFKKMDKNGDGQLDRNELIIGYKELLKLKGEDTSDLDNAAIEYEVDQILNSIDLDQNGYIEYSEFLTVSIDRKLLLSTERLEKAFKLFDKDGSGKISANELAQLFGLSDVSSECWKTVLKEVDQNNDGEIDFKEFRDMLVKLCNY

Protein kinase 7 (PK7), Plasmodium falciparum 3D7 (PF3D7_0213400), sequence (Q7YTF7 1-343): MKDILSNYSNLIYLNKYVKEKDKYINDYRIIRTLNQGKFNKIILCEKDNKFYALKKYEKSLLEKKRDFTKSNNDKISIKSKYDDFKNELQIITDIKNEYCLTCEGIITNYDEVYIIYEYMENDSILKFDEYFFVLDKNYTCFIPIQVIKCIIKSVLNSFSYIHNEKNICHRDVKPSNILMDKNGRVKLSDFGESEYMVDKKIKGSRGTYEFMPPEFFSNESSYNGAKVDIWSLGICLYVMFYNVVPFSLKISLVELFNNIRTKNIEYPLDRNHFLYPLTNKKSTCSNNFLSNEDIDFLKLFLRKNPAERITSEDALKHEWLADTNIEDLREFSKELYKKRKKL
Calcium-dependent protein kinase 1 (Plasmodium falciparum (isolate 3D7)), sequence (P62344 whole entry, looked up): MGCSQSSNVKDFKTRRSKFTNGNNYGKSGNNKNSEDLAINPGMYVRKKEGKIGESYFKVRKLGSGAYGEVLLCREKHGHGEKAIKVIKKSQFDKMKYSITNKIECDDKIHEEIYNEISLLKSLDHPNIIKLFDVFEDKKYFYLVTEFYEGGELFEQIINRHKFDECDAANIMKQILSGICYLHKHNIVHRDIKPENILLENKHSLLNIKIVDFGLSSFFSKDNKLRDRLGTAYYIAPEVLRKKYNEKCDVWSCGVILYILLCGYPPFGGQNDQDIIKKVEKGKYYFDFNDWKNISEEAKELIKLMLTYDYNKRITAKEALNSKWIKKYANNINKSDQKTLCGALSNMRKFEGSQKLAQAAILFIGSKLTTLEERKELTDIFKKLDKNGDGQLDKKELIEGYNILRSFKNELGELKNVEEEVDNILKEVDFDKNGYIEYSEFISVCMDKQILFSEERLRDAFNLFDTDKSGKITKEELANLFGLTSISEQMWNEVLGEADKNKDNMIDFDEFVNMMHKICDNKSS
L-lactate dehydrogenase (Plasmodium falciparum (isolate CDC / Honduras)), sequence (Q27743 whole entry, looked up): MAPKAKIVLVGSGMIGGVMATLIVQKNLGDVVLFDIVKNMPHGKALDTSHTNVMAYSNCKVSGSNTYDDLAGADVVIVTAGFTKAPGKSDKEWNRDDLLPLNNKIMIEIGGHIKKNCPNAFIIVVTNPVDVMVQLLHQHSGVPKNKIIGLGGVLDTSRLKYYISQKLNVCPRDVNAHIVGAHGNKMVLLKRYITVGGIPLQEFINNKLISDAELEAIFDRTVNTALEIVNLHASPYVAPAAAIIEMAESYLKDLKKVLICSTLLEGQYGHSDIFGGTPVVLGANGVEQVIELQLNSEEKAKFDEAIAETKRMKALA
Plasmodium falciparum protein kinase 6 (PK6, PF3D7_1337100), sequence (Q8IDW1 1-305): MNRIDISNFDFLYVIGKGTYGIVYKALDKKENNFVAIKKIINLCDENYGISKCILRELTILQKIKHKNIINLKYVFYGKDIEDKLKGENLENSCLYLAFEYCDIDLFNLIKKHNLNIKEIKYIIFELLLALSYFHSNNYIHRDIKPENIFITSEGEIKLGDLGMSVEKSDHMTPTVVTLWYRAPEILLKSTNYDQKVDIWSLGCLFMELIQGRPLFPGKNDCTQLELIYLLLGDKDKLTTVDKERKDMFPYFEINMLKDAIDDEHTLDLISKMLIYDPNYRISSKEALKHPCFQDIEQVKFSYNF

Usually inhibition stands for the relative decrease from the control value, in per cent. Turning to `O=C(Nc1ccc(-c2ccccc2)cc1)Nc1ccc2c(c1)CCNCC2`, the growth inhibition in assay [1] is 48%; in assay [4], 97% (active). Moreover, the inhibition in assay [2] is 41%; in assay [3] it was -2%. For the same molecule, the outcome in assay [5], in assay [6], in assay [7] and in assay [8] was inactive.
For the molecule `Cc1ccccc1C1CCN(c2ccc(C(=O)Nc3ccc(F)cc3)cn2)CC1`, the growth inhibition in assay [1] and in assay [4] was 96% (active) each time. Moreover, the inhibition is 45% in assay [2] and -1% in assay [3]. Further, the outcome in assay [5], in assay [6], in assay [7] and in assay [8] was inactive.
Consider `CCC(C)C(COC(=O)c1cc(OC)c(OC)c(OC)c1)N(C)CCN(C)C(COC(=O)c1cc(OC)c(OC)c(OC)c1)C(C)CC` (stereo not given), for which the values for the growth inhibition in assay [1] and in assay [4] were 45% and 84% (active), respectively. The inhibition in assay [2] is 20%; in assay [3], 3%. Moreover, the result in assay [5], in assay [6], in assay [7] and in assay [8] was inactive.
In the case of `Cc1cccc2[nH]c(-c3cccc(-c4cccc(NC(=O)Nc5ccc(Cl)c(Cl)c5)c4)c3)nc12`, the growth inhibition in assay [1] was 96% (active); in assay [4], 101% (active). In addition, the figures for the inhibition in assay [2] and in assay [3] were 24% and 1%, respectively. The outcome in assay [5], in assay [6], in assay [7] and in assay [8] was inactive.
As for `Cc1ccc2nc(C)n(C3CCN(C(=O)Cc4ccc(F)c(F)c4)CC3)c2c1`, the growth inhibition in assay [1] and in assay [4] was 100% (active) each time. In addition, the inhibition was 4% in assay [2] and 0% in assay [3]. Further, the outcome in assay [5], in assay [6], in assay [7] and in assay [8] was inactive.
Regarding `COc1ccc(CCNCC(O)COc2nccc3c(S(=O)(=O)N4CCCNCC4)cccc23)cc1OC` (stereo not given), the growth inhibition in assay [1] was -5%; in assay [4], 96% (active). In addition, the inhibition in assay [2] was 59% (active); in assay [3] it was -6%. For the same molecule, the result in assay [5], in assay [6], in assay [7] and in assay [8] was inactive.
`CN(CCNCc1ccc(-c2cccc(-c3nc4ccccc4[nH]3)c2)cc1)S(C)(=O)=O`: the growth inhibition in assay [1] is 29%; in assay [4] it was 101% (active). The inhibition in assay [2] was 9%; in assay [3], -2%. Besides, the result in assay [5], in assay [6], in assay [7] and in assay [8] was inactive.
Turning to `COCCNc1nc(N2CCC(CNC(=O)c3ccc(-c4ccc(C(=O)N(C)C)cc4C)cc3)CC2)nc2cc(OC)c(OC)cc12`, the growth inhibition in assay [1] is 97% (active); in assay [4] it was 98% (active). Further, the inhibition in assay [2] was 12%; in assay [3], 3%. The outcome in assay [5], in assay [6], in assay [7] and in assay [8] was inactive.
As to `O=C(Nc1ccc(-c2cccc(-c3nc4ccc(C(F)(F)F)cc4[nH]3)c2)cc1)c1ccc(=O)[nH]n1`, the growth inhibition in assay [1] is 13%; in assay [4], 87% (active). Moreover, the inhibition in assay [2] was 72% (active); in assay [3], -4%. Besides, the outcome in assay [5], in assay [6], in assay [7] and in assay [8] was inactive.
Turning to `N#Cc1c(N)nc(SCC(=O)Nc2cc(C(F)(F)F)ccc2Cl)c(C#N)c1-c1cccs1`, the growth inhibition in assay [1] was 96% (active); in assay [4], 90% (active). The inhibition is 23% in assay [2] and -4% in assay [3]. The outcome in assay [5], in assay [6], in assay [7] and in assay [8] was inactive.
Take `CCN(CC)S(=O)(=O)c1ccc(C=CC(=O)Nc2cc(Cl)ccc2N2CCOCC2)cc1`: the growth inhibition is 65% (active) in assay [1] and 90% (active) in assay [4]. Moreover, the values for the inhibition in assay [2] and in assay [3] were 3% and 4%, respectively. The result in assay [5], in assay [6], in assay [7] and in assay [8] was inactive.
For the molecule `CCOc1ccc2c(NN=Cc3cccc(OC)c3)cc(C)nc2c1`, the figures for the growth inhibition in assay [1] and in assay [4] were 81% (active) and 97% (active), respectively. Also, the inhibition is 38% in assay [2] and -5% in assay [3]. The result in assay [5], in assay [6], in assay [7] and in assay [8] was inactive.
On to `O=C(Nc1ccc(-c2nc3ccccc3[nH]2)cc1)c1ccc(Cl)c([N+](=O)[O-])c1`, for which the growth inhibition in assay [1] was 4%; in assay [4], 99% (active). The inhibition in assay [2] was 6%; in assay [3], 1%. Moreover, the outcome in assay [5], in assay [6], in assay [7] and in assay [8] was inactive.
Turning to `COc1ccc(CN(C)C(=O)CCNS(=O)(=O)c2ccc3c(c2)OCCCO3)cc1F`, the growth inhibition in assay [1] is 94% (active); in assay [4] it was 96% (active). Further, the inhibition in assay [2] is 9%; in assay [3] it was 0%. Further, the outcome in assay [5], in assay [6], in assay [7] and in assay [8] was inactive.
As for `NC1=Nc2ccc(Cl)cc2C1(O)c1ccccc1` (stereo not given), the growth inhibition in assay [1] was 51% (active); in assay [4], 100% (active). The inhibition in assay [2] and in assay [3] was -3% in each case. For the same molecule, the result in assay [5], in assay [6], in assay [7] and in assay [8] was inactive.
`O=C(O)c1cc(C(F)(F)F)co1`: the growth inhibition in assay [1] is 19%; in assay [4], 96% (active). Also, the inhibition in assay [2] was -4%; in assay [3] it was 1%. Besides, the outcome in assay [5], in assay [6], in assay [7] and in assay [8] was inactive.
Consider `O=[N+]([O-])c1cccc(C(Nc2ccccn2)c2ccc3cccnc3c2O)c1` (stereo not given), for which the growth inhibition in assay [1] was 29%; in assay [4], 86% (active). The inhibition in assay [2] is 53% (active); in assay [3], 0%. Also, the outcome in assay [5], in assay [6], in assay [7] and in assay [8] was inactive.
Consider `Cc1nc(NC2=NCN(CCCN3CCOCC3)CN2)nc2c(C)cccc12`, for which the values for the growth inhibition in assay [1] and in assay [4] were 62% (active) and 89% (active), respectively. The results for the inhibition in assay [2] and in assay [3] were 17% and 4%, respectively. Further, the outcome in assay [5], in assay [6], in assay [7] and in assay [8] was inactive.
With `COc1cc(Cc2cnc(N)nc2N)c2c(c1OC)OC(C)C=C2` (stereo not given), the growth inhibition in assay [1] is 1%; in assay [4], 87% (active). In addition, the inhibition in assay [2] was -1%; in assay [3] it was 6%. The outcome in assay [5], in assay [6], in assay [7] and in assay [8] was inactive.
Take `CCCCn1c(Sc2ccc(C#N)c([N+](=O)[O-])c2)nnc1-c1cccc(Cl)c1`: the growth inhibition is 87% (active) in assay [1] and 96% (active) in assay [4]. The inhibition is 30% in assay [2] and 2% in assay [3]. Further, the outcome in assay [5], in assay [6], in assay [7] and in assay [8] was inactive.
